Source: PubChem (several laboratories)
HTR5A ag: activates human HTR5A in OPRM1-OPRD1 agonist counter-screen; HTR5A agonist assay, luminescence, cell-based; activation, % at 9.3 µM; 340,000 tested, 0.61% active; in the data active = activation mostly above about 9.5%, no sharp cut-off; inactive = mostly below about 7.6%;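 note: 0% = cells with vehicle only and 100% = reference agonist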
Target sequence (P47898 whole entry, looked up): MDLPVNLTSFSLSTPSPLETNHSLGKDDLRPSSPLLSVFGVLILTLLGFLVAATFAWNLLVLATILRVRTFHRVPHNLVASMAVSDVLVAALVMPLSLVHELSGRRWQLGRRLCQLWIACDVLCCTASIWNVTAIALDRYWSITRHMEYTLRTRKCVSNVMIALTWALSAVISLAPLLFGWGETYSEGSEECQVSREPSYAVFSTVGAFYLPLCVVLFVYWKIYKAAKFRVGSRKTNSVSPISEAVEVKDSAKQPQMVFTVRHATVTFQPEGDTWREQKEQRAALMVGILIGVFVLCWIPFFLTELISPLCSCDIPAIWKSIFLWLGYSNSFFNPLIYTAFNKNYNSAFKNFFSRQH
OPRM1-OPRD1 ag: agonists of human mu-delta opioid receptor heterodimerization; P35372+P41143; cells, OPRM1-OPRD1 heterodimerization, luminescence; activation, % at 9.3 µM; 340,000 tested, 0.3% active; in the data active = activation above about 18%;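 note: 0% = vehicle-treated cells and 100% = reference agonist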
A1 inh: inhibitors of the anti-apoptotic protein A1, read as caspase activation; MEF A1-2A-BIM cells, Caspase-Glo 3/7 luminescence, 3 h; percent of clofoctol response, vehicle zero; caspase activation, % (no concentration beside the values); 330,000 tested, 0.066% active; AID 2462;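 active = over half of replicate activation scores above 10%, or exactly half above 10 with the replicate mean above 10; inconclusive = replicate mean below 10 yet half the replicates above 10; inactive = over half of replicates below 10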
HTR5A inv ag: HTR5A inverse agonism, opioid heterodimer counter-screen; inhibition, % at 9.3 µM; HTR5A cell line, luminescence; 340,000 tested, 0.083% active; in the data active = inhibition mostly above about 23%, no sharp cut-off; inactive = mostly below about 18%;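 note: 0% = cells with DMSO and 100% = no-cell wells with DMSO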
OPRM1-OPRD1 inv: inverse agonist of human OPRM1-OPRD1 heterodimerization; cell-based MOR-DOR heterodimer luminescence, inverse agonism; inhibition, % at 9.3 µM; 340,000 tested, 0.21% active; in the data active = inhibition above about 22%, passing the limit was not always enough;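 note: 0% = cells with DMSO and 100% = wells without cells with DMSO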
* hit, by the source's call; u = inconclusive; x = no result given. A selection: hits, their analogues and other compounds. The true share with any hit is near 1.1%.

SMILES	HTR5A ag	OPRM1-OPRD1 ag	A1 inh	HTR5A inv ag	OPRM1-OPRD1 inv
CC(C)CNS(=O)(=O)c1cc(C(=O)N2CCOCC2)c(Cl)cc1Cl	10.0*	-1.5	-0.2	11.4	7.4
Cc1ccc(NC(=O)CNCc2ccccc2)c(Br)c1	0.0	3.6	0.3	0.0	-16.6
O=C(Nc1cccc(C(F)(F)F)c1)Nc1ccc2[nH]c(=O)[nH]c2c1	12.7*	2.8	-0.2	-47.7	-12.5
CCCCN(C)CCNC(=O)c1ccc2c(c1)NC(=O)C(N1CCCCC1)S2 (centres undefined)	12.5*	-0.6	0.2	-24.9	3.4
CCC(CC)c1nnc(NC(=O)CC(C)c2ccccc2)s1 (centres undefined)	11.5*	5.5	1.2	-39.1	-26.5
COC(=O)c1cc(C)nc2c1C(=O)C(=O)C=C2N1CCOCC1	5.8	25.7*	-3.1	-21.6	-122.9
COc1ccccc1C(=O)N=Nc1c(O)[nH]c2ccc([N+](=O)[O-])cc12	4.0	-2.3	x	-2.2	15.9
Nc1nonc1C(=O)NCCNCc1cc(Br)ccc1OCc1ccc(F)cc1	-3.9	3.6	0.2	9.3	-17.2
CCc1cccc(NC(=O)CCSCCC(=O)Nc2cccc(CC)c2)c1	-1.1	0.5	1.6	9.2	-2.5
COc1cccc(/C=C(/C(=O)OCC(=O)NCC2CCCO2)c2ccccc2)c1 (centres undefined)	11.0*	4.4	-0.6	-27.3	-29.0
COc1ccc(NC(=O)Nc2cccc3c2O[C@H](CN(C)S(=O)(=O)c2ccc(OC)cc2)[C@@H](C)CN([C@H](C)CO)C3=O)cc1	1.9	-3.1	-0.6	-7.2	14.3
COc1ccc(S(=O)(=O)Cc2ccc(C(=O)N3CCOCC3)o2)cc1	7.8	-1.8	0.0	-23.2	9.1
Cn1cc(/C=N/NC(=O)c2ccccc2O)c2ccccc21	10.4*	-4.5	-0.5	-35.4	21.5
CC(OC(=O)CNC(=O)C1CCCCC1)C(=O)NCc1ccccc1 (centres undefined)	3.0	-2.5	0.1	-12.3	13.2
O=C(COC(=O)c1ccc([N+](=O)[O-])s1)c1ccc[nH]1	-3.5	0.6	-0.2	13.5	-3.3
CC(OC(=O)CSc1ccc([N+](=O)[O-])cc1)C(=O)NCc1ccccc1 (centres undefined)	11.2	0.7	0.5	-33.8	-4.5
CC(C(=O)Nc1ccccc1)C(=O)Nc1ccccc1	1.9	0.9	-0.5	-7.0	-4.5
CCn1cc([N+](=O)[O-])c(C(=O)N2CCN(C(=O)c3ccco3)CC2)n1	13.9*	-1.2	0.3	25.8	5.4
O=C(Cn1cnc([N+](=O)[O-])c1)c1ccc(Cl)cc1	-2.1	-1.9	0.4	-9.6	10.8
Cc1nc2ccccc2c2oc(C(=O)Nc3ccc(C(C)C)cc3)cc12	13.8*	7.7	-0.5	-39.2	-55.9
O=C(NC(C(=O)c1ccccc1)N1CCOCC1)c1ccccc1 (centres undefined)	-2.2	1.5	-0.4	-8.9	-9.2
CCC(C)NS(=O)(=O)c1ccc(OCC(=O)NCc2ccc(OC)cc2)cc1 (centres undefined)	-2.6	-0.5	0.5	-26.3	2.8
CC1=C(C)/C(=N\OS(=O)(=O)c2ccccc2)C=CC1=O	3.3	61.6*	-1.3	18.6	-331.1
C1=NN(c2ccccc2)C=NN1c1ccccc1	1.8	-2.5	x	-6.8	12.8
O=C(CCN1C(=O)/C(=C/c2ccccc2F)SC1=S)NCCCN1CCOCC1	12.8*	-0.1	-2.0	-5.3	0.9
SMILES	HTR5A ag	OPRM1-OPRD1 ag	A1 inh	HTR5A inv ag	OPRM1-OPRD1 inv
NC(=O)CSCc1c(Cl)cccc1Cl	12.5*	-2.0	0.7	-19.5	11.2
CCCCC(=O)Nc1ccc2c(c1)nc(CCN1CCN(c3ccccn3)CC1)n2C	-2.4	-1.8	0.6	8.7	8.0
O=C(NCCN1CCCCC1)c1cc(OCC(F)(F)F)ccc1OCC(F)(F)F	10.4*	0.4	-0.2	-9.9	-2.1
CC1CC(=O)c2c(cc3c(-c4c(O)cc(O)c5c(O)c6c(cc45)OC(C)CC6=O)c(O)cc(O)c3c2O)O1 (centres undefined)	16.8*	81.7*	0.1	12.6	-412.3
O=C(NC1CCCCCC1)c1cccs1	3.0	-0.5	-1.2	-42.5	2.7
CCNc1ccc(S(=O)(=O)N(C)C)cc1NCC(=O)Nc1ccccc1Cl	3.4	-2.4	-0.3	-24.9	11.8
CCC(C)NCCOCCOc1cc(C)c(Cl)c(C)c1 (centres undefined)	11.5*	0.8	-0.7	4.0	-3.8
CCOC(=O)C(C)CC(C)C(=O)N1CCOCCN(C(=O)C(C)CC(C)C(=O)OCC)CCOCC1 (centres undefined)	9.2*	0.4	1.1	-24.4	-2.2
Cc1cccc(NC(=S)N(Cc2ccc(Br)cc2)Cc2ccc(C(=O)O)cc2)c1	-2.9	-2.3	-1.9	8.1	12.8
C=CCN=c1sc(C(=O)OC)cc(=O)n1CC=C	5.8	-2.9	0.0	-18.9	15.1
Cc1cc(C)cc(C(=O)NC(=S)Nc2ccc(Cc3ccncc3)cc2)c1	-2.0	0.5	0.5	4.7	-2.2
O=C(C1=C[C@@H](c2ccc(Br)cc2)C[C@@H](OCc2ccc(CO)cc2)O1)N1CCN(Cc2ccc3c(c2)OCO3)CC1	-1.1	3.6	1.1	-1.4	-19.5
O=C(Nc1ccccc1F)c1ccc(CNS(=O)(=O)c2cccc(C(F)(F)F)c2)cc1	11.5*	6.2	0.7	-29.3	-25.6
O=C(NCc1ccc(F)cc1)c1noc2c1CCCCC2	14.2*	3.9	x	-6.1	-21.9
O=C(N/N=C/c1ccc([N+](=O)[O-])cc1)c1cc(-c2ccc3c(c2)OCO3)n[nH]1	13.1*	-0.4	-0.7	-8.4	2.2
CCO[C@H]1OC(C(=O)N2CCN(Cc3ccc4c(c3)OCO4)CC2)=C[C@@H](c2ccc(C(F)(F)F)cc2)[C@@H]1CCCO	-2.3	0.7	0.1	-10.0	-3.7
COc1ccc(NC(=O)CN2CCOCC2)cc1S(=O)(=O)N1CCCCC1	-1.9	2.4	-0.1	4.3	-9.4
COc1ccc2c(C#CCCO)c(-c3ccc(S(C)(=O)=O)cc3)sc2c1	12.9*	-0.8	-0.5	-44.5	4.2
Cc1cc(N2CCOCC2)nc2ccc(NC(=S)N3CCCCC3C)cc12 (centres undefined)	12.1*	3.1	-0.3	-33.2	-22.4
O=C(CSc1ccc(-c2cccnc2)nn1)N1CCCCCC1	7.3	1.6	0.6	1.8	-7.9
CCN(C(=O)CSc1ncccc1C(=O)OC(C)C)c1cccc(C)c1	11.3*	-0.9	-0.4	-13.4	4.5
Cc1cccc(C(=O)NC(=S)Nc2ccc(Cc3ccncc3)cc2)c1	12.3*	-1.3	-1.1	-31.6	7.6
Cc1ccc(CNCC(=O)Nc2ccc(C)cc2Br)cc1	11.8*	2.0	-0.4	12.5	-9.7
CC(C)Oc1ccccc1-c1nc(SCC(=O)O)n[nH]1	12.3*	4.0	0.1	-43.3	-21.5
COc1ccccc1NC(=O)Cn1nc(Cc2cccnc2)c2ccccc2c1=O	1.8	-2.1	1.3	-12.9	10.9
CCN(CC)CCN(C(=O)c1cc2c(ccc3ccccc32)oc1=O)c1nc2cc3c(cc2s1)OCCO3	-0.1	-1.1	7.2*	-18.6	6.0
Cc1ccc(Nc2cc(C)nn2-c2nc(C)cc(=O)[nH]2)cc1	-7.2	-9.3	-1.3	-2.8	54.7*
